Compound activity from PubChem.
NR1D1 modulator: Rev-erb alpha (human) modulation | activity, % at 10 µM | Rev-erbα–FITC-DNA binding, fluorescence polarization, 90 min | actives 0.79% (n = 370,000) | P20393;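 active = activity above about 14%, limit read from the data; passing the limit was not always enough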
KLK7 zymogen act: activates the human kallikrein-7 zymogen; P49862; purified proKLK7, EDANS-DABCYL substrate fluorescence; 100% is mature enzyme control, 0% vehicle; activation, % at 7 µM; actives 0.9% (n = 370,000);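 active = activation above the mean of all tested compounds plus 3 SD, computed per campaign excluding outliers beyond control limits, cut at about 13% in these data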
Target sequence (P49862 whole entry, looked up): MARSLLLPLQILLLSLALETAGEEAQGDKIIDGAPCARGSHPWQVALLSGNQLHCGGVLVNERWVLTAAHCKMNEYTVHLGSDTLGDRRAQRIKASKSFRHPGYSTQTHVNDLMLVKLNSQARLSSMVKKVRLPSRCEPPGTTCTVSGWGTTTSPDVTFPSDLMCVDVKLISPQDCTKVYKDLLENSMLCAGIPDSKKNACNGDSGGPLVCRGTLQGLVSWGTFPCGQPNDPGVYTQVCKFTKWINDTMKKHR
PP1 counter: counter-screen for PP5 inhibitors: inhibitors of human PP1-alpha; actives 0.9% (n = 320,000); purified PP1alpha, OMFP fluorescence; inhibition, % at 6.7 µM;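 active = inhibition above the mean inhibition of all tested compounds plus 3 SD, computed separately for each screening campaign, cut at about 15% in these data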
GASC-1 inh: blocks human GASC-1 demethylase activity. GST-JMJD2C(1-420) H3K9me3 demethylation, DELFIA europium. inhibition, % at 2.35 µM. actives 0.069% (n = 330,000);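 active = more than half of a compound's replicate wells show inhibition beyond 50%, single wells judged on their own value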;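 note: signal counts dimethyl H3K9 product captured on neutravidin plate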
PG9 binder: small molecules binding HIV-1 gp120 antibody PG9 | TR-FRET gp120-PG9 antibody binding | inhibition, % at 6.7 µM | actives 0.43% (n = 360,000) | AID 624416; in the data active = inhibition above about 8.5%
PP5 inh: inhibitors of human protein phosphatase 5 (PP5) | P53041 | inhibition, % at 6.7 µM | AID 1987 | purified PP5c, OMFP substrate fluorescence | actives 0.18% (n = 320,000);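 active = inhibition above the campaign's mean inhibition across all tested compounds plus 3 SD, cut at about 9.5% in these data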
Large screens that a line does not name were inactive. Sampled rows, rich in hits. Any-hit rate of the full collection: about 2.8%.

COc1ccc2[nH]c(O)c(N=NC(=O)c3ccc(NS(=O)(=O)c4cccs4)cc3)c2c1	PP1 counter 17
C#CCOCCOCCOCCNc1nc(N2CCN(C(=O)CCCCCCCCCCNC(=O)[C@H](CCCCN)n3cc(CCCC(=O)O)nn3)CC2)nc(N2CCN(C(=O)CCCCCCCCCCNC(=O)[C@H](CCCCN)n3cc(CCCC(=O)O)nn3)CC2)n1	none (no result: NR1D1 modulator, KLK7 zymogen act, PG9 binder)
O=C(NCc1ccccn1)c1cc(-c2ccc(-c3ccccc3)cc2)nc2ccccc12	none
NC(=O)[C@H]1CC2(CC(c3cccc(NC(=O)CC(c4ccccc4)c4ccccc4)c3)=NO2)CN1C(=O)C(c1ccccc1)c1ccccc1 (stereo partly drawn)	PP1 counter 17
c1coc(-c2nc(-c3ccco3)c(-c3ccco3)nc2-c2ccco2)c1	PP1 counter 43
CCOC(=O)c1c(NC(=O)C2CCCO2)sc2c1CCC2 (stereo not drawn)	GASC-1 inh 52
COc1ccc(/C=C/C(=O)NC(=S)NNC(=O)c2c(-c3ccccc3)noc2C)cc1	PP1 counter 17
COc1cccc2c1NC(C(=O)O)C1CC=CC21 (stereo not drawn)	PP1 counter 37 (no result: NR1D1 modulator, KLK7 zymogen act, PG9 binder)
COCCn1c(SCc2nc3scc(-c4ccc(Cl)cc4)c3c(=O)[nH]2)nnc1-c1cccc(C)c1	PP1 counter 16
Cc1ccc(Cc2c(-c3ccc(C#N)cc3)nc3ccc(C)cn23)cc1	none (no result: PP1 counter, GASC-1 inh, PP5 inh)
COc1cc(CCC(=O)OCC(=O)N2CCc3ccccc32)cc(OC)c1OC	PP1 counter 17
COc1ccccc1N1CCN(C(=O)c2ccc3c(c2)NC(=O)C(CSCc2ccccc2C)N3)CC1 (stereo not drawn)	PP1 counter 23 (no result: NR1D1 modulator, KLK7 zymogen act, PG9 binder)
COC(=O)C1CN(Cc2ccc(F)cc2)CCS(=O)(=O)N1Cc1cn(Cc2ccc(F)cc2)nn1 (stereo not drawn)	none (no result: PP1 counter, GASC-1 inh, PG9 binder, PP5 inh)
CC(C)N(Cc1ccccc1)C(=O)COC(=O)C1CCN(S(=O)(=O)c2ccc3c(c2)OCCO3)CC1	PP1 counter 16
COc1ccc(C2NC(=S)N(Cc3ccc(Cl)cc3)C(C)=C2C(C)=O)cc1 (stereo not drawn)	none (no result: PP1 counter, GASC-1 inh, PP5 inh)
CC[C@]12c3[nH]c4ccccc4c3CCN1C(=O)C(CC(=O)NCCc1ccccn1)C[C@@H]2C(=O)N1CCN(C(=O)C2CC2)CC1 (stereo partly drawn)	none (no result: PP1 counter, PP5 inh)
O=C(N/N=C/c1cccnc1)c1cc(-c2ccc(Cl)cc2)nc2ccccc12	none
Cc1ccc(C(=O)C2=C(O)C(=O)N(Cc3ccco3)C2c2cccc(Cl)c2)o1 (stereo not drawn)	PP1 counter 25
CCOC(=O)Cc1cc(=O)n2[nH]c(-c3ccc(Cl)cc3)cc2n1	PP1 counter 16
Cc1ccc(NC(=S)/N=C(\N)Nc2nc(C)c3cc(C)ccc3n2)c(C)c1	none
Cc1ccc(C(=O)C2=C(O)C(=O)N(Cc3ccco3)C2c2cccc(Br)c2)o1 (stereo not drawn)	PP1 counter 22
Cc1ccc(C(=O)C2=C(O)C(=O)N(Cc3cccnc3)C2c2ccc(Cl)c(Cl)c2)o1 (stereo not drawn)	PP1 counter 30 (no result: NR1D1 modulator, KLK7 zymogen act, PG9 binder)
CCc1ccc(S(=O)(=O)c2nnn3c2nc(NCCNC(C)=O)c2ccccc23)cc1	none
O=C(/C=C/c1cccc(F)c1)Nc1nccs1	none
CC1CCCCC1N(C(=O)c1cc(C2CC2)on1)C1CCCCC1 (stereo not drawn)	none (no result: PP1 counter, GASC-1 inh, PG9 binder, PP5 inh)
Cn1c(=O)c(C(=O)COC(=O)c2cc(C3CC3)nc3ccccc23)c(N)n(Cc2ccccc2)c1=O	none
O=c1oc(-c2ccccc2)cc2ccccc12	none (no result: PP1 counter, GASC-1 inh, PP5 inh)
Cn1nnnc1SCC1=C(C(=O)O)N2C(=O)[C@H](NC(=O)C(O)c3ccccc3)C2SC1 (stereo partly drawn)	none (no result: KLK7 zymogen act, PP1 counter, GASC-1 inh, PG9 binder, PP5 inh)
C#CCCc1cscc1/C=[N+](\[O-])c1ccc(C(=O)OCC)cc1	PP1 counter 15
COC(=O)c1ccccc1NC(=O)NCC1CCN(Cc2ccc(OC)cc2)CC1	none (no result: PP1 counter, GASC-1 inh, PG9 binder, PP5 inh)
Cc1ccc(CN2C(=O)C3CCCN3c3ccc(S(=O)(=O)N4CCOCC4)cc32)cc1 (stereo not drawn)	PP1 counter 24 (no result: NR1D1 modulator, KLK7 zymogen act, PG9 binder)
CC(C)[C@H](NC(=O)c1ccc(Cl)c(Cl)c1)C(=O)N1CCC[C@H]1C(=O)NCCc1ccccc1Cl	none (no result: PP1 counter, GASC-1 inh, PP5 inh)
O=S(=O)(Nc1nc(-c2sccc2Cl)cs1)c1cc(Cl)ccc1Cl	PP1 counter 19 (no result: NR1D1 modulator, KLK7 zymogen act, PG9 binder)
O=C(NCC1CCCO1)c1c(O)c2ccccc2[nH]c1=O (stereo not drawn)	none
CCOC(=O)CSc1nc2cc(C)ccc2cc1C#N	none
COc1ccccc1CCn1cnc(-c2ccc(F)cc2F)c1CC(C)C	none (no result: PP1 counter, GASC-1 inh, PP5 inh)
COC(=O)c1[nH]c2ccc(C)cc2c1NC(=O)CN1CCCc2ccccc21	PP1 counter 17
Cc1ccc(C(=O)C2=C(O)C(=O)N(CCCn3ccnc3)C2c2ccc(OC(C)C)cc2)o1 (stereo not drawn)	PP1 counter 15, PG9 binder 41
